D2 PAM-1: positive allosteric modulators of human D2 dopamine receptor; 340,000 compounds, 0.34% hits; HEK293 T-REx D2, calcium flux, EC20 dopamine potentiation; P14416; potentiation, % at 10 µM;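 active = potentiation over 3 SD above the plate norm, cut at about 30% in these data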
Target sequence (P14416 whole entry, looked up): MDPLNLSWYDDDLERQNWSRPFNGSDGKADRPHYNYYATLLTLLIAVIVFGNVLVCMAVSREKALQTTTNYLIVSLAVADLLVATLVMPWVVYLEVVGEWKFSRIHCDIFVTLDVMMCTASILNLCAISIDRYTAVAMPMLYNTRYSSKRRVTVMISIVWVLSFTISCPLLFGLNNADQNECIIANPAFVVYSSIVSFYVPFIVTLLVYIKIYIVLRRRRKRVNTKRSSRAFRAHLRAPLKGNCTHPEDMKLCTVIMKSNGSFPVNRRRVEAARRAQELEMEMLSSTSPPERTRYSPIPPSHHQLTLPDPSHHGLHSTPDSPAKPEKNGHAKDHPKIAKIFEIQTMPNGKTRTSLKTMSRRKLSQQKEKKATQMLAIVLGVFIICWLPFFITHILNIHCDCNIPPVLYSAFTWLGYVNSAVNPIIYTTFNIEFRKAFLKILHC
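Potentiation of an EC20 dopamine calcium response measured kinetically over 180 s, after a preceding 180 s compound-only read flagging agonists. Cells: inducible Hek293 Trex D2 line, 4000/well, cultured overnight at 30 C before dye loading.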
D2 ag-1: agonists of human D2 dopamine receptor (beta-arrestin) | 360,000 compounds, 0.084% hits | activation, % (test concentration not listed) | DiscoveRx PathHunter D2 beta-arrestin, luminescence, 90 min; 100% = 57 uM dopamine signal | AID 624465; in the data active = activation above about 40%; inconclusive = between about 15% and that limit
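Agonist mode: compounds alone added to overnight-plated D2 PathHunter cells for 90 min at 37 C, with 57 uM final dopamine (EC100) defining full response. Beta-arrestin recruitment detected by chemiluminescent reagent, read after 1 h at ambient temperature.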
D2 PAM-2: potentiates the human D2 dopamine receptor allosterically | 360,000 compounds, 0.23% hits | DiscoveRx D2 beta-arrestin cells, luminescence, 90 min; 100% = 57 uM dopamine signal | AID 624464 | P14416 | potentiation, % (no concentration beside the values); in the data active = potentiation above about 50%; inconclusive = mostly about 30% to 49%
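D2 cells co-treated with compound plus 50 nM dopamine (EC20) for 90 min at 37 deg C to detect potentiation. Beta-arrestin recruitment was read as enzyme-fragment luminescence after 1 h at ambient temperature. Full response was set by 57 uM dopamine.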
D2 ag-2: D2 dopamine receptor (human) agonism; P14416; HEK293 T-REx D2 cells, calcium flux agonist mode; activation, % at 2 µM; 340,000 compounds, 0.53% hits; AID 485358;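 active = activation over 3 SD above normal in the single-dose calcium agonist read, cut at about 30% in these data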
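Agonism is scored from calcium flux in a force-coupled, inducible HEK293 cell line expressing D2, read kinetically for 180 s after compound addition against dopamine controls.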
D2 antagonist: antagonizes the human D2 dopamine receptor; P14416; HEK293 TREx D2 cells, calcium flux, dopamine EC80; inhibition, % at 10 µM; 340,000 compounds, 2% hits; in the data active = inhibition above about 30%; inactive = below that, where a call was filed
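Cells plated overnight at 30 C with tetracycline; no-wash calcium dye, 30–90 min RT; 10 s baseline; compound pinned; 180 s read; EC80 dopamine added; another 180 s read.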
Hits are given with their value. Compounds with a hit are over-represented: about 2.4% of the library has one in this group of screens.

For Cc1nn(-c2ccccc2)c(C)c1/C=C/C(=O)OCC(=O)Nc1ncc(Cl)cc1Cl the results were D2 PAM-1 inactive, D2 ag-1 inactive, D2 PAM-2 inactive, D2 ag-2 inactive and D2 antagonist inactive.
`Cc1cc(C(=O)CSc2nnc(N)s2)c(C)n1CCc1ccc(F)cc1` gave D2 PAM-1 inactive, D2 ag-1 inactive, D2 PAM-2 inactive, D2 ag-2 inactive and D2 antagonist 43.
For O=C(C1=C(O)C(=O)N(c2nc3ccc(Cl)cc3s2)C1c1ccco1)c1ccco1 (configuration not stated) the results were D2 PAM-1 inactive, D2 ag-1 inactive, D2 PAM-2 inactive, D2 ag-2 inactive and D2 antagonist inactive.
For Cc1nnc(N2C(=O)c3cccc4c([N+](=O)[O-])ccc(c34)C2=O)s1 the results were D2 PAM-1 inactive, D2 ag-1 inactive, D2 PAM-2 62, D2 ag-2 inactive and D2 antagonist inactive.
COc1ccc(Cl)cc1C(=O)NNC(=O)COC(=O)CCN=C1NS(=O)(=O)c2ccccc21 was read as D2 PAM-1 inactive, D2 ag-1 inactive, D2 PAM-2 inactive, D2 ag-2 inactive and D2 antagonist 30.
Screening COc1cccc(-c2cc(C(=O)Nc3cc(OC)c(OC)c(OC)c3)no2)c1 returned D2 PAM-1 inactive, D2 ag-1 inactive, D2 PAM-2 inactive, D2 ag-2 inactive and D2 antagonist 43.7.
CCCCn1c(=O)c2oc3ccccc3c2n(Cc2ccc(OC)cc2)c1=O was read as D2 PAM-1 inactive and D2 ag-2 inactive.
Screening COc1ccc(S(=O)(=O)NCC2CCCN(C(=O)c3ccco3)C2)cc1 (configuration not stated) returned D2 PAM-1 inactive, D2 ag-1 inactive, D2 PAM-2 inactive, D2 ag-2 inactive and D2 antagonist 32.
For CC1Cc2cc(S(=O)(=O)CCC(=O)Nc3ccccc3F)ccc2N1C(=O)C1CC1 (configuration not stated) the results were D2 PAM-1 inactive.
`CC(C)c1cnc2c(c1SCc1ccc([N+](=O)[O-])cc1)c(=O)n(C)c(=O)n2C` gave D2 PAM-1 inactive and D2 ag-2 inactive.
For CCOc1nc(NCCC2=CCCCC2)nc(N2CCOCC2)n1 the results were D2 PAM-1 inactive, D2 ag-1 inactive, D2 PAM-2 inactive, D2 ag-2 inactive and D2 antagonist inactive.
Screening Cc1c(CNC2CCCCCC2)c(C(=O)O)c(C)n1Cc1c(F)cccc1Cl returned D2 PAM-1 inactive and D2 ag-2 inactive.
For CCc1ccc(-c2cn3c(n2)sc2cc(C(=O)NCCc4ccc(OC)cc4OC)ccc23)cc1 the results were D2 PAM-1 inactive and D2 ag-2 inactive.
Screening CCCCc1ccc(NC(=S)NCCO)cc1 returned D2 PAM-1 inactive, D2 ag-1 inactive, D2 PAM-2 inactive, D2 ag-2 inactive and D2 antagonist 31.
Screening CCOc1ccccc1NC(=O)Nc1cc(S(=O)(=O)N(C)C)ccc1C returned D2 ag-1 inactive and D2 PAM-2 inactive.
CCCCOc1ccc(C(=O)NCc2nnnn2-c2ccc(C)c(C)c2)cc1 was read as D2 PAM-1 inactive and D2 ag-2 inactive.
Screening CCc1nnc(NC(=O)COc2ccc3c(c2)OCO3)s1 returned D2 PAM-1 30.4, D2 ag-1 inactive, D2 PAM-2 inactive, D2 ag-2 inactive and D2 antagonist inactive.
For CCOC(=O)c1ccc(NC(=O)CN2c3ccccc3S(=O)(=O)c3ccccc32)cc1 the results were D2 PAM-1 inactive and D2 ag-2 inactive.
Screening Cc1cccc(C)c1NC(=O)CCCSc1nc2ccccc2s1 returned D2 PAM-1 inactive, D2 ag-1 inactive, D2 PAM-2 inactive, D2 ag-2 inactive and D2 antagonist inactive.
CCn1c(SCC(=O)N2c3ccccc3Sc3ccccc32)nnc1-c1ccco1 was read as D2 PAM-1 40, D2 ag-1 inactive, D2 PAM-2 inactive, D2 ag-2 inactive and D2 antagonist inactive.
For N#C/C(=C\c1c(Cl)cccc1Cl)c1nc2ccccc2o1 the results were D2 PAM-1 inactive, D2 ag-1 inconclusive, D2 PAM-2 58, D2 ag-2 inactive and D2 antagonist inactive.
For CC(=O)Nc1ccc(S(=O)(=O)Nc2c(C)n(C)n(-c3ccccc3)c2=O)cc1 the results were D2 PAM-1 inactive, D2 ag-1 inactive, D2 PAM-2 inactive, D2 ag-2 inactive and D2 antagonist inactive.
Cc1cc(Br)ccc1NC(=O)CSc1c2c(nc3ccccc13)CCC2 was read as D2 PAM-1 inactive and D2 ag-2 inactive.
For Cc1ccc2nc(-c3cccnc3SCC(=O)N3c4ccccc4CC3C)[nH]c2c1 (configuration not stated) the results were D2 PAM-1 inactive, D2 ag-1 inactive, D2 PAM-2 inactive, D2 ag-2 inactive and D2 antagonist inactive.
`CC(C)c1nnc(N2C(=O)C(O)=C(C(=O)c3cccs3)C2c2ccccc2)s1` (configuration not stated) gave D2 PAM-1 inactive, D2 ag-1 inactive, D2 PAM-2 inactive, D2 ag-2 165.8 and D2 antagonist 47.9.
O=C(CN1CCCCCC1)Nc1ccc(Br)cn1 was read as D2 PAM-1 inactive, D2 ag-1 inactive, D2 PAM-2 inactive, D2 ag-2 inactive and D2 antagonist 41.
O=Cc1ccc2noc(-c3ccc(Cl)cc3)c2c1 was read as D2 ag-1 inconclusive and D2 PAM-2 80.
`C=CCNC(=O)c1ccccc1Cl` gave D2 PAM-1 inactive, D2 ag-1 inactive, D2 PAM-2 inactive, D2 ag-2 inactive and D2 antagonist 40.
COc1ccc([N+](=O)[O-])cc1NC(=S)NC(NC(=O)Cc1ccc(OC)c(OC)c1)C(Cl)(Cl)Cl (configuration not stated) was read as D2 PAM-1 inactive, D2 ag-1 inactive, D2 PAM-2 inactive, D2 ag-2 inactive and D2 antagonist 74.
Screening O=C(NCC(c1ccco1)N1CCCC1)c1cn(Cc2ccccc2)nc1-c1ccccc1 (configuration not stated) returned D2 PAM-1 inactive, D2 ag-1 inactive, D2 PAM-2 inactive, D2 ag-2 inactive and D2 antagonist inactive.
For COc1cc(/C=C2\SC(=O)N(Cc3ccc(F)cc3)C2=O)cc([N+](=O)[O-])c1O the results were D2 PAM-1 inactive, D2 ag-1 inactive, D2 PAM-2 inactive, D2 ag-2 inactive and D2 antagonist 31.
Cc1ccc(Cl)c(OCCCCN(C)Cc2ccccc2)c1 was read as D2 PAM-1 inactive, D2 ag-1 inactive, D2 PAM-2 inactive, D2 ag-2 inactive and D2 antagonist 45.
Screening O=S(=O)(c1ccc(F)cc1)N1CCC(N2CCCCCC2)CC1 returned D2 PAM-1 inactive, D2 ag-1 inactive, D2 PAM-2 inactive, D2 ag-2 inactive and D2 antagonist 42.
Cc1c(Cl)cn2c(=O)cc(CN3CCN(c4ccc(F)cc4)CC3)nc2c1Cl was read as D2 PAM-1 inactive, D2 ag-2 31.6 and D2 antagonist inactive.
